Reference: the supplement of paper PMC7595190
Unmarked numbers belong to inactive results.

Tested on: MV4-11
Experiment: CellTox Green cytotoxicity fluorescence relative to DMSO vehicle (fold of vehicle RFU); higher = more cell death (loss of membrane integrity), active = 2 or more
Procedure: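 Paediatric AML cell lines (MV4-11, CMK, Kasumi-1; 4x10^4 cells/well, 96-well) treated with single compounds from the Selleckchem apoptosis library at 0.01, 0.1 and 1 µM. Cytotoxicity was read with CellTox Green (RFU, Ex 485/Em 520) at 24, 48 and 72 h and normalised to the 0.1% DMSO vehicle. Normalised RFU >= 2 was taken as a successful, cell-killing treatment.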

Compound	CellTox Green cytotoxicity fluorescence (0.01 µM, 24 h)	CellTox Green cytotoxicity fluorescence (0.01 µM, 48 h)	CellTox Green cytotoxicity fluorescence (0.01 µM, 72 h)	CellTox Green cytotoxicity fluorescence (0.1 µM, 24 h)	CellTox Green cytotoxicity fluorescence (0.1 µM, 48 h)	CellTox Green cytotoxicity fluorescence (0.1 µM, 72 h)	CellTox Green cytotoxicity fluorescence (1 µM, 24 h)	CellTox Green cytotoxicity fluorescence (1 µM, 48 h)	CellTox Green cytotoxicity fluorescence (1 µM, 72 h)
COCC[n+]1c2c(n(Cc3cnccn3)c1C)C(=O)c1ccccc1C2=O [Sepantronium Bromide]	0.95	0.938	0.957	1.02	1.83	2.14 (active)	1.35	2.26 (active)	2.48 (active)
O=C1C(=O)N(Cc2ccc(Cl)c(Cl)c2)c2ccccc21 [Apoptosis Activator 2]	0.971	0.978	0.98	1.02	1.03	1.02	1.02	1.13	1.13
COc1ccc(C2=N[C@@H](c3ccc(Cl)cc3)[C@@H](c3ccc(Cl)cc3)N2C(=O)N2CCNC(=O)C2)c(OC(C)C)c1 [Nutlin-3]	0.981	1	0.995	0.991	0.999	1.03	1.01	1.24	1.46
C[C@H]1Oc2cc(cnc2N)-c2c(nn(C)c2C#N)CN(C)C(=O)c2ccc(F)cc21	0.984	0.959	0.958	0.992	0.992	0.992	0.964	0.976	0.975
CCS(=O)(=O)N1CCN(c2ccc(Nc3ncc(C(N)=O)c(NC4CC4)n3)cc2)CC1 [Cerdulatinib]	0.937	0.94	0.941	0.942	0.965	0.965	0.949	1.07	1.11
